Compound activity (PubChem)
WT yeast gro inh: growth inhibition of WT yeast, mitochondrial fusion screen | mitochondrial fusion phenotypic screen, WT strain | inhibition, % at 10 µM | 190,000 compounds, 2.1% hits; in the data active = inhibition above about 58%; tested in S. cerevisiae
L major viab: reduces viability of Leishmania major promastigotes; resazurin fluorescence viability; AID 1063; inhibition, % at 10 µM; 200,000 compounds, 9% hits; in the data active = inhibition above about 50%;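 note: promastigotes grown with compound for 44 hours at 28 °C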
Insulin prom inh: TRM-6 insulin promoter activity inhibition; AID 1273; TRM-6 cells (human fetal islet line), insulin promoter-eGFP reporter, imaging; reporter expression induced with tamoxifen; inhibition, % at 2 µM; 130,000 compounds, 0.9% hits;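 active = inhibition above the mean plus 3 SD, with well images judged a real hit on visual review, cut at about 60% in these data, passing the limit was not always enough; inconclusive = inhibition over the cutoff but images rejected on review; inactive = inhibition not above the cutoff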
Insulin prom up: MIN6 insulin promoter up-regulation; z-score at 5 µM; AID 1625; 190,000 compounds, 0.3% hits; MIN6 insulin promoter-GFP reporter, high-content imaging; active compounds read high;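 active = z-score above 3 at 5 µM with at least 500 cells counted in the well; inconclusive = wells under 500 cells, flagged as cytotoxic or low count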
Autophagy HCS: alters autophagy in cells | 190,000 compounds, 0.98% hits | MEF GFP-LC3 puncta imaging; test concentration mostly 10 µM | calls only at 10 µM (by protocol);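 active = percentage of spot-positive cells more than 3 SD above its plate mean, without a fluorescence outlier flag or 80% toxicity; inconclusive = no clear call, values can overlap the other calls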
Each line names hits and unclear results; the compound was inactive in the other large screens. Sampled rows, rich in hits. Any-hit rate of the full collection: about 11%.

CC(C)n1c(O)c(N=NC(=O)c2ccccc2NS(=O)(=O)c2cccs2)c2ccccc21	none (no result: Insulin prom inh)
c1ccc(COc2ccc(OCCCN3CCCC3)cc2)cc1	L major viab 99.8
O=C(CSc1ccccc1)Nc1cc(S(=O)(=O)N2CCOCC2)ccc1N1CCOCC1	none (no result: Insulin prom inh)
CC(C)OC(=O)[C@H]1[C@H](c2ccc(Cl)cc2)[C@@](C#N)(C(N)=O)[C@@H]2C=CC(C(N)=O)=CN21	none
CC(/C=C/c1ccccc1)=N/NC(=O)CNC(=O)c1ccc2c(c1)OCO2	none (no result: Insulin prom up)
CCOC(=O)c1sc(NC(=O)Nc2ccccc2Cl)cc1C	L major viab 80
CC1=NN(c2ccccc2)C(=O)/C1=C/C=C/c1ccccc1	L major viab 100
CN(C)c1cccc(C(=O)OCC(=O)Nc2ccccc2Cl)c1	Insulin prom inh 75.0
CC1CCN(CC(=O)N2CCCc3c2c(=O)oc2ccc(OCc4ccccc4)cc32)CC1	none (no result: Insulin prom inh, Insulin prom up)
CC(=O)Nc1ccc(Oc2sc(C(=O)c3ccccc3)c(N)c2C#N)cc1	L major viab 98
COC(=O)C1=CN(c2ccc(OC)cc2)C=C(C(=O)OC)C1c1ccc(C)c([N+](=O)[O-])c1	L major viab 99
CCOC(=O)Cn1c2c(c(=N)c3ccccc31)CCC2	none
O=C(CN1C(=O)COc2ccc(S(=O)(=O)N3CCCC3)cc21)NC1CCCCCCC1	none (no result: Insulin prom inh)
CCc1c(C)[nH]c2ccc(C)cc2c1=O	Insulin prom inh 77
CCN1C(=O)/C(=C/c2nc3ccccc3c(=O)n2-c2ccc(C)cc2)c2ccccc21	L major viab 99 (no result: Insulin prom inh)
c1ccc(Cn2c(-c3ccccc3)nc3nc4ccccc4nc32)cc1	L major viab 84
Cc1ccc(NC(=O)CC2COc3ccccc3O2)cc1 (configuration not stated)	none
Cc1ccc(S(=O)(=O)N(C(=O)c2ccncc2)c2ccc(OC(=O)c3ccncc3)c3ccccc23)c(C)c1	L major viab 98
CCOC(=O)C1CCCN(c2c(C(=O)c3ccccc3)cnc3ccc(OC)cc23)C1 (configuration not stated)	none (no result: Insulin prom inh)
COc1cc(C(=S)N2CCOCC2)ccc1OC(=O)/C=C/c1ccco1	none
CSc1ccccc1NC(=O)CN(C)C(C)C(=O)Nc1ccc(C#N)cc1 (configuration not stated)	L major viab 56.4
CCCCNS(=O)(=O)c1ccc(OCC(=O)OC)cc1	none
Cc1cccc(C(=O)N2CCCCCC2)c1	none
CCCCCNCc1ccc(Cl)cc1	L major viab 51
COc1ccc(S(=O)(=O)N2CCN(Cc3ccc(Cl)cc3)CC2)cc1	L major viab 51
Cn1c(-c2ccc(F)cc2)cnc1NCc1ccc(F)cc1	L major viab 88.2
O=[N+]([O-])c1cn(Cc2ccc(Cl)cc2)cn1	L major viab 64 (no result: Insulin prom inh)
COCCN=c1scc(C)n1/N=C/C1CC2C=CC1C2 (configuration not stated)	none (no result: Insulin prom inh)
COc1ccccc1C(=O)NCCc1c(C)[nH]c2c(C)ccc(F)c12	none (no result: Insulin prom inh)
O=C(Cn1cnc(Cl)c1Cl)c1ccc(F)cc1	none (no result: Insulin prom inh)
CC(C)=C(NC(=O)c1ccccc1)C(=O)NCc1ccccc1	none (no result: Insulin prom inh)
Cc1cc(C)nc(NC(=O)c2ccc([N+](=O)[O-])o2)n1	L major viab 56
C=CCn1c(NCc2ccc3c(c2)OCO3)nc2ccccc21	L major viab 97.8 (no result: Insulin prom inh)
CCn1cnc2c1c(=O)n(CC(=O)N1CCc3ccccc31)c(=O)n2Cc1ccccc1	none (no result: Insulin prom inh)
CCOc1ccc(-n2c(SCc3nc(-c4cccs4)no3)nnc2-c2ccncc2)cc1	L major viab 62
COc1ccc(NC(=O)/C(C#N)=C/c2ccc3c(c2)n(C)c(=O)n3C)cc1	L major viab 57
CCOc1cccc(N2C(=O)CC(N3CCC(C(N)=O)(N4CCCCC4)CC3)C2=O)c1 (configuration not stated)	none
CC(C)c1nc2scc(-c3ccc(Cl)cc3)c2c(=O)n1N	none (no result: WT yeast gro inh, L major viab, Insulin prom inh, Autophagy HCS)
C/C(Cl)=C/Cn1c(=O)c2c(nc(Br)n2Cc2ccccc2)n(C)c1=O	none
Cc1ccc(OCC(=O)N2CCN(c3nnc(-c4ccc(C)cc4)c4ccccc34)CC2)cc1	WT yeast gro inh 79
COc1ccc(C(=O)/C=C/c2ccc(OC)c(O)c2)c(F)c1	L major viab 82.1 (no result: Insulin prom inh)
CCOC(=O)c1ccc(NC(=S)N(CCN2CCCCCC2)Cc2cccs2)cc1	L major viab 96 (no result: Insulin prom inh)
CCC1CCCCN1c1ccc([N+](=O)[O-])cc1/C=N/NC(=O)Cn1c2ccccc2c(=O)c2ccccc21 (configuration not stated)	L major viab 51
COc1ccc(Cl)cc1C(=O)CSc1nnnn1C1CCCC1	none
O=C(Nc1ccc2nc3n(c(=O)c2c1)CCCC3)c1ccccc1[N+](=O)[O-]	L major viab 56.2
CC12CN(S(=O)(=O)c3ccccc3)CC(C)(CN(S(=O)(=O)c3ccccc3)C1)C2	none
N=c1sccn1CC(=O)Nc1cccc(Oc2ccccc2)c1	none
O=C(NC(=S)N(CCO)Cc1ccccc1)c1cc(Br)ccc1Cl	none
COc1ccccc1NS(=O)(=O)c1ccc(O)c(C(=O)OCC(=O)N2c3ccccc3CC2C)c1 (configuration not stated)	none (no result: Insulin prom inh)
